This is a sample that favours compounds with a hit; in the whole collection about 12% have one here.
PLK1 PBD inh – qHTS for Inhibitors of PLK1-PDB (polo-like kinase 1 - polo-box domain): Primary Screen; Serine/threonine-protein kinase PLK1 (Homo sapiens), P53350; Plk1 PBD binding of FITC phosphopeptide, fluorescence polarization; Potency, µM, inactives show max response, negative = inhibition, most hits filed as inhibitors; actives 2.8% (n = 360,000); AID 720504, 2013; further: potency means the concentration at half of the fitted maximal effect; series mostly up to about 57 µM; on the % scale 0 is the no-effect control and ±100 the full control effect; nearly all actives have a fitted effect of over 65% in size
G9a inh – qHTS Assay for Inhibitors of Histone Lysine Methyltransferase G9a. AID 504332, 2011. Histone-lysine N-methyltransferase EHMT2 (Homo sapiens), Q96KQ7. actives 8.8% (n = 350,000). Potency, µM (series often up to 102 µM), for inactives: top-dose activity, negative = inhibition, actives largely listed as inhibitors. G9a H3K9 monomethylation, AlphaScreen, 2 h; further: potency means the concentration at half of the fitted maximal effect; on the % scale 0 is the no-effect control and ±100 the full control effect; nearly all actives have a fitted effect of over 75% in size
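Chemiluminescent proximity detection of H3K9 monomethylation, read after 10 min bead incubation in the dark. Reaction: 20 nM G9a, 500 nM biotin-H3K9 peptide, 20 uM SAM cofactor, 2 h, room temperature, following 15 min enzyme-compound preincubation.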
BAZ2B inh – qHTS Assay for Inhibitors of BAZ2B. Bromodomain adjacent to zinc finger domain protein 2B (Homo sapiens), Q9UIF8. AlphaScreen BAZ2B-H3K14Ac peptide displacement. Potency, µM (titrated, usually from 114 µM), inactives show at the top dose activity change, negative = inhibition, usual class: inhibitors. actives 4.4% (n = 360,000); further: potency means the concentration at half of the fitted maximal effect; on the % scale 0 is the no-effect control and ±100 the full control effect; nearly all actives have a fitted effect of over 60% in size
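AlphaScreen luminescence quantifies BAZ2B engagement of H3K14Ac peptide; the protein and biotinylated peptide are both at 50 nM final, buffer PBS pH 7.4 with 0.01% Tween-20, all steps at room temperature.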
HP1b chromo inh – HTS for Inhibitors of HP1-beta Chromodomain Interactions with Methylated Histone Tails; Potency, µM (titrated, usually from 114 µM), for the others: at the top dose activity change, negative = inhibition, usual class: inhibitors; AID 540317, 2011; actives 0.56% (n = 390,000); AlphaScreen HP1-beta / biotin-H3K9me3 peptide binding; further: potency means the concentration at half of the fitted maximal effect; nearly all actives have a fitted effect of over 70% in size
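AlphaScreen: HP1-beta (50 nM) preformed 30 min with biotin-H3(1-18)K9me3 peptide (50 nM) in PBS pH 7.4, 0.01% Tween-20. Compound added for 30 min at RT, then streptavidin donor/nickel chelate acceptor beads (10 ug/mL) for 30 min.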
PI5P4K alpha inh – qHTS for Inhibitors of phosphatidylinositol 5-phosphate 4-kinase (PI5P4K) | max response, % | PI5P4Kalpha enzyme, ADP-Glo luminescence, 60 min; active compounds read low | Phosphatidylinositol 5-phosphate 4-kinase type-2 alpha (Homo sapiens), P48426 | actives 1.2% (n = 330,000) | AID 652105, 2013; active means max response of -50% or lower; inconclusive means between -30% and -50%; inactive means -30% or higher; further: value at the top dose of about 77 µM; on the % scale 0 is the no-effect control and ±100 the full control effect
Target sequence (P48426 whole entry, looked up): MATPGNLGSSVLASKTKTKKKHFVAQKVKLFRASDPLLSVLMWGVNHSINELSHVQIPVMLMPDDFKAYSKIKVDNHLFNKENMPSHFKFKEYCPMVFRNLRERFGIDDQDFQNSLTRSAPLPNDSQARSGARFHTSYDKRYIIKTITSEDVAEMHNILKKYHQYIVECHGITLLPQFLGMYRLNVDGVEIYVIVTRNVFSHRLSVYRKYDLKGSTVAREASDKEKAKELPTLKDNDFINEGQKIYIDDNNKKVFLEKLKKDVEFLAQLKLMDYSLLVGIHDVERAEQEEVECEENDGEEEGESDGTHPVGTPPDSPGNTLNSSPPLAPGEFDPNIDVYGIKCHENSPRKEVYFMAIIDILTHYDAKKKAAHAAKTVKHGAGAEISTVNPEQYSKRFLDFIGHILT
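ADP-Glo luminescence end-point read after a 60 min room-temperature kinase reaction of PI5P4Kalpha plus substrate, initiated with ATP at 5 microM final. Buffer: 0.038 M HEPES pH 7.4, EGTA, 0.1% CHAPS, 5% DMSO.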
JMJD2A Tudor – qHTS Assay for Inhibitors of JMJD2A-Tudor Domain | actives 4.4% (n = 390,000) | Lysine-specific demethylase 4A (Homo sapiens), O75164 | AlphaScreen JMJD2A-Tudor / H3K4me3 peptide binding | Potency, µM (series often up to 114 µM), for the others: at the highest dose activity change, negative = inhibition, usual class: inhibitors; further: potency means the concentration at half of the fitted maximal effect; on the % scale 0 is the no-effect control and ±100 the full control effect; nearly all actives have a fitted effect of over 50% in size
Active calls of the source: *; ? = inconclusive; / = not tested or not shown; [ ] = another dose, or the depositor's remark. Unless noted, the call rests on the fitted dose curve; in most records, active means well fitted curve in the direction sought with a large enough effect; inconclusive means small, poorly fitted or top-dose-only effect, or another doubt; inactive means no such curve, though single readings can be large; an effect the other way counts as inactive or inconclusive.

SMILES	PLK1 PBD inh	G9a inh	BAZ2B inh	HP1b chromo inh	PI5P4K alpha inh	JMJD2A Tudor
COc1ccc(S(=O)(=O)Nc2ccc(S(=O)(=O)Nc3nccs3)cc2)cc1	2%	50µM*	-3%	11%	0	-7%
Cc1ccc(S(=O)(=O)N2CCCC(C(=O)NC3CCCC3)C2)cc1Cl (stereo unspecified)	-16%	9%	-3%	38%	-9	-5%
O=C(O)c1ccc(NC2=C/C(=N/S(=O)(=O)c3ccccc3)c3ccccc3C2=O)cc1	11µM*	13µM*	20µM*	?	?	50µM*
COc1ccc(C(=O)N/C(=C\c2cn(C)c3ccccc23)C(=O)N2CCN(C)CC2)cc1	-15%	45µM*	-38%	41%	-8	-30%
COc1ccc(CN2CCN(Cc3ccc(C)cc3)C(CCO)C2)cc1OC (stereo unspecified)	-5%	/	-3%	17%	0	-16%
O=[N+]([O-])c1ccccc1N/N=C\c1ccccc1Cl	-5%	-4%[59 µM]	-10%	1%	9	-19%
COc1ccccc1-c1c(C)nn2c(C(F)(F)F)cc(-c3ccccc3)nc12	/	8.9µM*	?	-7%	/	-34%
Cc1ccc(S(=O)(=O)N2CCC(C)CC2)c([N+](=O)[O-])c1	24µM*	-31%	-25%	?	-1	1%[11.4 µM]
C[C@@H]1NC(=O)[C@H](CC(N)=O)NC(=O)c2cc([N+](=O)[O-])cc(I)c2OCC[C@@H](C(=O)NC(CC(=O)O)C(N)=O)NC1=O (stereo partly specified)	-19%	28µM*	-38%	19%	-12	-32%
Cc1ccc(S(=O)(=O)NC(=O)Nc2ccc(C)cc2C)cc1	0%	-21%	-20%	13%	3	-11%
COc1ccc(S(=O)(=O)Nc2ccccc2C(=O)Nc2nc(-c3ccc(F)cc3)cs2)cc1OC	24µM*	?	?	-21%	-9	?

Compound activity (PubChem)
